Assay results from PubChem BioAssay (Tox21).
“And” between values parts separate entries of the source, which are not always exact repeats. Equal entries are not always repeated. Results filed as inconclusive are left out. Unmarked numbers belong to inactive results. The source made the active and inactive calls. Calls come from the whole dose curve; as a rule, active = well fitted cell-killing curve with a large enough effect in the repeat runs; inconclusive = weak or mixed curves, or effect the other way; inactive = flat fitted curve, though single readings scatter.

test: qHTS RealTime-Glo MT Cell Viability Assay in HEK293 cells - 40 hour (AID 1224874); conditions: RealTime-Glo luminescence; max response: hits give low values; note: nearly all actives have a fitted effect of over 50% in size
Description: U.S. Tox21 Program National Center for Advancing Translational Sciences [NCATS] NIH Chemical Genomics Center [NCGC] U.S. Environmental Protection Agency [EPA] National Institutes of Environmental Health Sciences [NIEHS] National Toxicology Program [NTP] U.S. Food and Drug Administration [FDA] Tox21 Assay Overview: Measure of cell viability is critical in the cell-base assay. Analysis of cell viability is necessary for the characterization of cell responses to cytotoxic drugs and environmental stress. A RealTime-Glo MT Cell Viability Assay to monitor cell viability in real time of continues cell culture during 40 hours of compound treatment was used to screen Tox21 10K library compounds in Hek293 cells. The RealTime-Glo MT Cell Viability Assay is a nonlytic, homogeneous, bioluminescent method to measure cell viability in real time using a simple, plate-based method. The assay involves adding NanoLuc luciferase and a cell-permeant prosubstrate to cells in culture. Viable cells reduce the proprietary prosubstrate to generate a substrate for NanoLuc luciferase. This substrate diffuses from cells into the surrounding culture medium, where it is rapidly used by the NanoLuc Enzyme to produce a luminescent signal. The signal correlates with the number of viable cells, making the assay well suited for cytotoxicity studies.
Tox21 Assay Protocol Summary: The mixture of Hek293 cell suspension and reagents were dispensed at 600cells/6 ul/well in 1536-well tissue culture treated black solid bottom plates using a Multidrop dispenser. After the assay plates were incubated at a 37 C/5% CO2 incubator for 5 hours, 23 nL of compounds dissolved in DMSO, positive and negative controls was transferred to the assay plate by a pintool work station. The plates were incubated at 37 C for 40 hours. The luminescence intensity were measured at 0h, 8h, 16h, 24h, 32h and 40h time points using ViewLux plate reader during compound treatment.
% is set by controls: 0 for no effect and ±100 for the full control effect; potency is the fitted concentration of half-maximal effect.

With `N#Cc1c[nH]cc1-c1cccc2c1OC(F)(F)O2` the Potency was 6.16 µM (active).
With `O=[N+]([O-])C(Br)Br` the Potency was 55 µM (active).
In the case of `N#CC(C#N)=NNc1cccc(Cl)c1`, the Potency is reported as 5.49 µM (active).
For `COC(=O)N(OC)c1ccccc1COc1ccn(-c2ccc(Cl)cc2)n1`, the Potency was 13.8 µM (active).
In the case of `O=[N+]([O-])c1cc(C(F)(F)F)c(Cl)c([N+](=O)[O-])c1Nc1ncc(C(F)(F)F)cc1Cl`, the Potency is reported as 1.55 µM (active).
With `O=C1C(Cl)=C(Cl)C(=O)C(Cl)=C1Cl` the Potency was 21.8 µM (active) and 21.9 µM (active).
In the case of `O=S1OCC2C(CO1)C1(Cl)C(Cl)=C(Cl)C2(Cl)C1(Cl)Cl` (stereo not given), the Potency is reported as 21.9 µM (active) and 38.9 µM (active).
For `Clc1ccc(C(Cl)(Cl)Cl)cc1Cl`, the Potency was 33.9 µM (active).

Compared with `ClC1=C(Cl)[C@]2(Cl)[C@@H]3[C@H]4C[C@H]([C@@H]5O[C@H]45)[C@@H]3[C@@]1(Cl)C2(Cl)Cl`, `O=[N+]([O-])c1ccc(Cl)c(Cl)c1Cl` is lower in max response: 3.07% for the first, -8.94% for the second.

Going from `O=C(O)CCCCCCNC1c2ccccc2CCc2ccccc21` to `c1ccc(N=NNc2ccccc2)cc1`, the max response falls from 11.4% to -3.75%.

Going from `C#CCO` to `[O-][Cl+3]([O-])([O-])O`, the max response rises from 3.5% to 7.85%.

Going from `CC(Cc1ccc2c(c1)OCO2)NO` (stereo not given) to `CCc1cccc(C)c1N(C(=O)CCl)[C@@H](C)COC`, the max response falls from 0.458% to -25.5%.

First: CCN(CC)CCc1c[nH]c2ccccc12
Second: CN(C)CCc1c[nH]c2ccccc12
The max response of the first is higher: 6.8% for the first, -4.01% for the second.

Going from `CC(Cl)CCl` (stereo not given) to `NC(=O)C(Cl)Cl`, the max response rises from -4.79% to 3.34%.

First: CC1CN1 (stereo not given)
Second: CCCN
The max response of the first is higher: 6.11% for the first, -0.242% for the second.

Compared with `CCN(CC)Cc1nccn1-c1ccc([N+](=O)[O-])cc1C(=O)c1ccccc1Cl`, `O=C(Nc1ccc(F)cc1F)c1cccnc1Oc1cccc(C(F)(F)F)c1` is higher in max response: -11.1% for the first, 0.876% for the second.

First: O=[N+]([O-])c1cccc2cccc([N+](=O)[O-])c12
Second: Cc1ccc(C)c2ccccc12
The max response of the first is higher: -12.3% for the first, -14.8% for the second.

Compared with `CNC(=O)O/N=C(\C)C(C)S(C)(=O)=O` (stereo not given), `CNC(=O)Oc1cc(C)cc(C(C)C)c1` is higher in max response: 1.59% for the first, 5.9% for the second.

First: O=S(=O)(O)F
Second: COc1nc(C)nc(NC(=O)NS(=O)(=O)c2ccccc2Cl)n1
The max response of the first is higher: 6.96% for the first, 1.45% for the second.

Going from `CCOP(=O)(OCC)Oc1cc(C)nc(C(C)C)n1` to `CSC(=O)c1c(C(F)F)nc(C(F)(F)F)c(C(=O)SC)c1CC(C)C`, the max response falls from 1.52% to -19%.

Compared with `CC(C)C(Br)C(=O)NC(N)=O` (stereo not given), `CCCCC(CC)COC(=O)c1ccccc1C(=O)OCC(CC)CCCC` (stereo not given) is lower in max response: 7.13% for the first, 1.87% for the second.

Going from `C[N+]1(C)[C@@H]2CC[C@H]1CC(OC(=O)C(CO)c1ccccc1)C2` (stereo not given in full) to `COC(=O)c1ccccc1S(=O)(=O)NC(=O)Nc1nc(C)nc(OC)n1`, the max response falls from 8.28% to 0.753%.

Going from `O=C(CCCCl)c1ccc(F)cc1` to `Nc1cc(Cl)ccc1Cl`, the max response rises from -0.41% to 22.7%.

Going from `CCCCn1cc[n+](C)c1.[Cl][Fe-]([Cl])([Cl])[Cl]` to `CC(=O)O.CC(=O)O.CC(=O)O.CC(=O)O.CC(=O)O.CC(=O)O.CC(=O)O.O.O.[Cr].[Cr].[Cr]`, the max response rises from 2.18% to 2.64%.
